# According to the OligoGym collection:
# Molecular target: DSPP
# Assay: pooled miR-30 sensor sort-seq; sequence = guide strand
# Conditions: shRNA
# Also: reference of the scale not given here.
row,Sequence,sensor-assay potency score (higher = more potent)
1,TATGTTGACAACCTCTCCTTGT,0.37
2,TTATTAGTGTCTGATGTGCTAT,-0.602
3,TATCACTGTCATCATCTTCTGC,-0.312
4,TCTATCACCTTCATGCACCAGG,0.183
5,TTTGCTTTCTCTATGGTTGAGC,0.0105
6,TTGCTGTCACTGCTGTCGCTGC,-0.804
7,TTCTCTATGGTTGAGCTTCTGG,-0.413

# Molecular target: DTNBP1
# Assay: as above
# Conditions: shRNA
row,Sequence,sensor-assay potency score (higher = more potent)
1,TATTTTTCTTGTAATTCTCCAG,-0.412
2,TAAAACAACCTGGCTTTCCAGG,-0.923
3,TTCCTCAAAAAACTTCTGCCGC,-0.552
4,TCACTTAAAGTCTTCAGCCCGG,-0.801
5,TTTGCTTCTCTTGACTTGTCAC,0.23
6,TCATCGGACTGAACAACGGGGG,-0.232
7,TAAGTCTTCCAGATGCAGCAGG,-0.317
8,TTTCTTGTAATTCTCCAGTTGC,-0.554
9,TCTAGTTCAGCTTTGAAGGTTT,0.0978
10,TTTTCTTGTAATTCTCCAGTTG,-0.365
11,TGACTTGTCACTTAAAGTCTTC,-0.418
12,ATTTTTCTTGTAATTCTCCAGT,-0.545
